Measurements taken from the supplement of paper PMC13380429.

System: Vero E6 infected with SARS-CoV-2
Assay: inhibition of SARS-CoV-2 cytopathic effect; higher = more antiviral protection, active = above 15
Details: 48 h

Measured: inhibition of SARS-CoV-2 cytopathic effect

COc1cc2ncnc(Nc3ccc(F)c(Cl)c3)c2cc1NC(=O)/C=C/CN1CCCCC1 [dacomitinib]
inactive: 1 nM -4.89% | 8.33 nM -7.71% | 100 nM -13.6% | 833.33 nM -15.7% | 10000 nM -20.6%

CN(C)C(=O)c1cc2cnc(Nc3ccc(N4CCNCC4)cn3)nc2n1C1CCCC1 [ribociclib]
inactive: 1 nM -0.57% | 8.33 nM -0.13% | 100 nM -0.03% | 833.33 nM -3.73% | 10000 nM -7.22%

C=CCNc1c(O)cc2c(O)c1C[C@@H](C)C[C@H](OC)[C@H](O)[C@@H](C)/C=C(\C)[C@H](OC(N)=O)[C@@H](OC)/C=C\C=C(/C)C(=O)N2 [retaspimycin]
inactive: 1 nM 2.45% | 8.33 nM 0.93% | 100 nM 6.54% | 833.33 nM 5.56% | 10000 nM 8.73%

COc1nc(C)nc(Cl)c1NC1=NCCN1 [moxonidine]
inactive: 1 nM -0.54% | 8.33 nM 1.98% | 100 nM -1.9% | 833.33 nM -2.44% | 10000 nM -1.74%

CC1C=CC=CCCC=CC=CC=CC=CC(OC2OC(C)C(O)C(N)C2O)CC2OC(O)(CC(O)C(O)CCC(O)CC(O)CC(O)CC(=O)OC(C)C(C)C1O)CC(O)C2C(=O)O (stereo not given) [nystatin]
inactive: 1 nM 0.06% | 8.33 nM -1.74% | 100 nM -1.14% | 833.33 nM -1.11% | 10000 nM 3.99%

COc1ccc(C2C(=O)c3ccccc3C2=O)cc1 [anisindione]
inactive: 1 nM 0.46% | 8.33 nM 1.92% | 100 nM 2.19% | 833.33 nM -3.04% | 10000 nM -1.46%

COC(=O)C(c1ccccc1)C1CCCCN1 (stereo not given)
inactive: 1 nM -1.97% | 8.33 nM -1.71% | 100 nM -1.37% | 833.33 nM -1.52% | 10000 nM -0.37%

CNC(=O)c1cc(Oc2ccc(NC(=O)Nc3ccc(Cl)c(C(F)(F)F)c3)cc2)ccn1 [sorafenib]
inactive: 1 nM -0.83% | 8.33 nM 1.38% | 100 nM 2.59% | 833.33 nM 2.85%
active: 10000 nM 16.4%

Cc1cnc(C(=O)N[C@H]2CCCCC/C=C\[C@@H]3C[C@@]3(C(=O)NS(=O)(=O)C3CC3)NC(=O)[C@@H]3C[C@@H](Oc4nc5ccccc5c5ccccc45)CN3C2=O)cn1 [paritaprevir]
inactive: 1 nM -1.75% | 8.33 nM -2.06% | 100 nM -0.72% | 833.33 nM 0.24% | 10000 nM 1.71%

CCNC1=Nc2ccc(Cl)cc2C(C)(c2ccccc2)O1 (stereo not given) [etifoxine]
inactive: 1 nM 2.81% | 8.33 nM 2.31% | 100 nM 0.13% | 833.33 nM 2.41% | 10000 nM -2.7%

Cc1cc(C)cc(C(=O)N(C)[C@H](Cc2ccc(-c3ccccc3)cc2)C(=O)N[C@@H](Cc2c[nH]c3ccccc23)C(=O)O)c1
inactive: 1 nM 0.46% | 8.33 nM 3.13% | 100 nM 5.42% | 833.33 nM 0.47% | 10000 nM 1.98%

Cc1cc(N2CCOCC2)ccc1Nc1nc(NC2CCCCC2)c2nc[nH]c2n1
inactive: 1 nM -1.92% | 8.33 nM 1.08% | 100 nM -7.66% | 833.33 nM 3.17% | 10000 nM 0.7%

C=CC(=O)O [acrylate]
inactive: 1 nM 0.49% | 8.33 nM -3.42% | 100 nM -3.82% | 833.33 nM 4.25% | 10000 nM -1.97%

Cc1ccc2c(=O)c3cccc(CC(=O)O)c3oc2c1C
inactive: 1 nM 4.48% | 8.33 nM 0.61% | 100 nM 1.92% | 833.33 nM -1.05% | 10000 nM 1.59%

O=C1C(O)=C([C@H]2CC[C@H](c3ccc(Cl)cc3)CC2)C(=O)c2ccccc21 [atovaquone]
inactive: 1 nM 0.09% | 8.33 nM -1.67% | 100 nM -3.09% | 833.33 nM -1.77% | 10000 nM -9.21%

CC[C@@H](CO)NC(=O)[C@@H]1C=C2c3cccc4c3c(cn4C)C[C@H]2N(C)C1 [methysergide]
inactive: 1 nM -0.52% | 8.33 nM 0.46% | 100 nM 0.82% | 833.33 nM 1.51% | 10000 nM 0.92%

Nc1nccc(Oc2ccc(NC(=O)c3c[nH]cc(-c4ccc(F)cc4)c3=O)cc2F)c1Cl [metatinib]
inactive: 1 nM 0.06% | 8.33 nM 0.76% | 100 nM 0.97% | 833.33 nM 4.29% | 10000 nM -2.56%

O=C1CCCCCCCCCCCCCCO1 [oxacyclohexadecan-2-one]
inactive: 1 nM -0.21% | 8.33 nM 0.27% | 100 nM 0.06% | 833.33 nM 1.81% | 10000 nM -1.21%

CCOC(=O)C(=O)Nc1cccc(OC)c1C(N)=O
inactive: 1 nM 6.62% | 8.33 nM 7.85% | 100 nM 6.88% | 833.33 nM 2.83% | 10000 nM -0.82%

Cc1occc(=O)c1[O-].Cc1occc(=O)c1[O-].[O]=[V+2] [bis(maltolato)oxovanadium(IV)]
inactive: 1 nM 1.28% | 8.33 nM 1.37% | 100 nM 0.44% | 833.33 nM -2.57% | 10000 nM -1.02%

c1cnc(NCc2ccc(CNc3ncccn3)cc2)nc1
inactive: 1 nM -2.38% | 8.33 nM -1.7% | 100 nM -0.65% | 833.33 nM -1.46% | 10000 nM -0.62%

CN1CCC(=C2c3ccccc3CCn3c(C=O)cnc32)CC1 [alcaftadine]
inactive: 1 nM -1.5% | 8.33 nM 0.26% | 100 nM -2.72% | 833.33 nM 0.36% | 10000 nM -2.28%

CCN(CCCOc1ccc2c(Nc3cc(CC(=O)Nc4cccc(F)c4)[nH]n3)ncnc2c1)CCOP(=O)(O)O [barasertib]
inactive: 1 nM -0.38% | 8.33 nM 0.9% | 100 nM -1.02% | 833.33 nM -2.03% | 10000 nM -4.38%

Clc1cc(Cl)c(OCC#CI)cc1Cl [haloprogin]
inactive: 1 nM -0.57% | 8.33 nM -1.3% | 100 nM -0.9% | 833.33 nM 4.17%
active: 10000 nM 15.9%

CC(C)C(=O)OC[C@@]1(N=[N+]=[N-])O[C@@H](n2ccc(N)nc2=O)[C@H](OC(=O)C(C)C)[C@@H]1OC(=O)C(C)C [balapiravir]
inactive: 1 nM 2.39% | 8.33 nM 1.09% | 100 nM 0.61% | 833.33 nM -0.11% | 10000 nM 0.76%

CCC(=O)O[C@H]1CC[C@H]2[C@@H]3CCC4=CC(=O)CC[C@]4(C)[C@H]3CC[C@]12C
inactive: 1 nM -13.2% | 8.33 nM -10.2% | 100 nM -12.5% | 833.33 nM -13.3% | 10000 nM -14%

CC1(C)C(=O)N(CCN2CCC(C(=O)c3ccc(F)cc3)CC2)c2ccccc21
inactive: 1 nM -2.5% | 8.33 nM 0.34% | 100 nM -1.18% | 833.33 nM -0.38% | 10000 nM 0.46%

CCC1(c2ccccc2)C(=O)NCNC1=O [primidone]
inactive: 1 nM 0.5% | 8.33 nM -0.36% | 100 nM -1.1% | 833.33 nM 0.53% | 10000 nM 1.81%

CN1C(=O)C(Cc2c[nH]c3ccccc23)NC1=S (stereo not given) [necrostatin-1]
inactive: 1 nM 1.27% | 8.33 nM -1.34% | 100 nM 2.85% | 833.33 nM 1.03% | 10000 nM 1.43%

COc1ccc(Cl)cc1NC(=O)Nc1cc(C)nc2ccccc12
inactive: 1 nM 1.48% | 8.33 nM -2.11% | 100 nM -0.41% | 833.33 nM 1.18% | 10000 nM -17.7%

C=C[C@@](C)(/C=C/c1ccc(O)cc1)CCC=C(C)C [bakuchiol]
inactive: 1 nM 1.64% | 8.33 nM 2.39% | 100 nM 0.23% | 833.33 nM 0.59% | 10000 nM 0.79%

O=c1cc(-c2ccc(O)c(O)c2)oc2cc(O)cc(O)c12 [luteolin]
inactive: 1 nM 1.96% | 8.33 nM 0.53% | 100 nM -1.61% | 833.33 nM -0.15% | 10000 nM 7.72%

C#C[C@]1(O)CC[C@H]2[C@@H]3CCC4=CC(=O)CC[C@@H]4[C@H]3CC[C@@]21C [Norethindrone (Norethisterone)]
inactive: 1 nM -1.49% | 8.33 nM -0.9% | 100 nM -1.69% | 833.33 nM 1.37% | 10000 nM 2.33%

Nc1cc(C(Cl)=C(Cl)Cl)c(S(N)(=O)=O)cc1S(N)(=O)=O [clorsulon]
inactive: 1 nM -0.52% | 8.33 nM 2.04% | 100 nM 2.84% | 833.33 nM -0.01% | 10000 nM -2.69%

O=C(Oc1ccc([N+](=O)[O-])cc1)N1CCC(C(O)(c2ccc3c(c2)OCO3)c2ccc3c(c2)OCO3)CC1
inactive: 1 nM 0.7% | 8.33 nM 6.75% | 100 nM 2.26% | 833.33 nM 1.03% | 10000 nM 1.62%

CC(=O)[C@@]1(O)CC[C@H]2[C@@H]3C=C(Cl)C4=CC(=O)[C@@H]5C[C@@H]5[C@]4(C)[C@H]3CC[C@@]21C
inactive: 1 nM -4.45% | 8.33 nM -5.77% | 100 nM -6.29% | 833.33 nM -6.05% | 10000 nM -4.41%

CCCN[C@H]1CCc2nc(N)sc2C1 [pramipexole]
inactive: 1 nM -2.43% | 8.33 nM -0.27% | 100 nM -3.37% | 833.33 nM -2.16% | 10000 nM -1.54%

c1ccc2nc(C3=NCCN3)cnc2c1
inactive: 1 nM 2.54% | 8.33 nM 1.85% | 100 nM 1.24% | 833.33 nM 4.82% | 10000 nM 2.03%

CCCCc1nc(C)c(CC(=S)N(C)C)c(=O)n1Cc1ccc(-c2ccccc2-c2nnn[nH]2)cc1 [fimasartan]
inactive: 1 nM 0.68% | 8.33 nM -0.83% | 100 nM -1.61% | 833.33 nM 1.46% | 10000 nM -0.45%
